The entries come from a sample that favours the strongest signals as a whole.
Assays:
Assay in all cases: glycan array binding signal (z-score within array); higher = stronger binding
Conditions in all cases: glycan notation: IUPAC condensed, linker removed
[1] = target: Fuc(a1-2)Gal(b1-3)GlcNAc
Summary of the method: (§1)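 Negative Z-scores can be read as non-binding. The Z-score is calculated within each array and then averaged across arrays of one protein sequence at different concentrations or buffers and across linkers. Arrays, 3228 in all, were curated from the Consortium for Functional Glycomics database and kept only where the protein sequence was available.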

[2] = target: Fuc(a1-2)[GalNAc(a1-3)]Gal(b1-3)GlcNAc
Summary of the method: as §1

[3] = target: Fuc(a1-3)[GalNAc(b1-4)]GlcNAc
Summary of the method: as §1

[4] = target: Gal(a1-4)Gal(b1-4)Glc
Summary of the method: as §1

[5] = target: Gal(a1-4)GlcNAc
Summary of the method: as §1

[6] = target: Gal(b1-3)GlcNAc(b1-3)Gal(b1-4)GlcNAc
Summary of the method: as §1

[7] = target: Gal(b1-3)[Fuc(a1-4)]GlcNAc(b1-3)Gal(b1-3)[Fuc(a1-4)]GlcNAc
Summary of the method: as §1

[8] = target: Gal(b1-4)GlcNAc(a1-6)Gal(b1-4)GlcNAc
Summary of the method: as §1

[9] = target: Gal3S(b1-4)Glc
Summary of the method: as §1

[10] = target: Gal4S(b1-4)GlcNAc
Summary of the method: as §1

[11] = target: GalNAc(a1-3)GalNAc
Summary of the method: as §1

[12] = target: Glc(a1-6)Glc(a1-6)Glc
Summary of the method: as §1

[13] = target: GlcA(b1-3)GlcNAc
Summary of the method: as §1

[14] = target: GlcNAc(b1-2)Gal(b1-3)GalNAc
Summary of the method: as §1

[15] = target: GlcNAc(b1-3)Gal
Summary of the method: as §1

[16] = target: GlcNAc(b1-4)Gal(b1-4)GlcNAc
Summary of the method: as §1

[17] = target: GlcNAc(b1-4)[GlcNAc(b1-6)]GalNAc
Summary of the method: as §1

[18] = target: GlcNAc3Prop(b1-4)GlcNAc
Summary of the method: as §1

[19] = target: Man(a1-3)[Man(a1-6)]Man
Summary of the method: as §1

[20] = target: Man(a1-3)[Man(a1-6)]Man(a1-6)[Man(a1-2)Man(a1-3)]Man(b1-4)GlcNAc(b1-4)GlcNAc
Summary of the method: as §1

[21] = target: Neu5Ac(a2-3)Gal(b1-3)GlcNAc6S
Summary of the method: as §1

[22] = target: Neu5Ac(a2-3)Gal(b1-3)[Fuc(a1-4)]GlcNAc(b1-3)Gal(b1-4)[Fuc(a1-3)]GlcNAc
Summary of the method: as §1

[23] = target: Neu5Ac(a2-3)Gal(b1-4)[Fuc(a1-3)]GlcNAc(b1-6)[Gal(b1-3)]GalNAc
Summary of the method: as §1

[24] = target: Neu5Ac(a2-6)Gal(b1-4)GlcNAc(b1-2)Man(a1-3)[GlcNAc(b1-2)Man(a1-6)]Man(b1-4)GlcNAc(b1-4)GlcNAc
Summary of the method: as §1

[25] = target: Neu5Ac(a2-6)Gal(b1-4)GlcNAc(b1-2)Man(a1-3)[Neu5Ac(a2-6)Gal(b1-4)GlcNAc(b1-2)Man(a1-6)]Man(b1-4)GlcNAc(b1-4)GlcNAc
Summary of the method: as §1

[26] = target: Neu5Ac(a2-6)Gal(b1-4)GlcNAc(b1-2)Man(a1-6)[Gal(b1-4)GlcNAc(b1-2)Man(a1-3)]Man(b1-4)GlcNAc(b1-4)GlcNAc
Summary of the method: as §1

[27] = target: Neu5Ac(a2-6)Gal(b1-4)GlcNAc(b1-3)Gal(b1-4)[Fuc(a1-3)]GlcNAc(b1-3)Gal(b1-4)[Fuc(a1-3)]GlcNAc
Summary of the method: as §1

[28] = target: Neu5Ac(a2-8)Neu5Ac(a2-8)Neu5Ac(a2-3)Gal(b1-4)Glc
Summary of the method: as §1

B1: Regenerating Gene I (Homo sapiens), P05451 (protein)
chain: MAQTSSYFMLISCLMFLSQSQGQEAQTELPQARISCPEGTNAYRSYCYYFNEDRETWVDADLYCQNMNSGNLVSVLTQAEGAFVASLIKESGTDDFNVWIGLHDPKKNRRWHWSSGSLVSYKSWGIGAPSSVNPGYCVSLTSSTGFQKWKDVPCEDKFSFVCKFKN
- glycan array binding signal (z-score) [1]: 0.417
- glycan array binding signal (z-score) [2]: -0.479
- glycan array binding signal (z-score) [3]: 0.315
- glycan array binding signal (z-score) [4]: 3.58
- glycan array binding signal (z-score) [5]: 0.102
- glycan array binding signal (z-score) [6]: -0.537
- glycan array binding signal (z-score) [7]: -0.396
- glycan array binding signal (z-score) [8]: 0.071
- glycan array binding signal (z-score) [9]: 0.272
- glycan array binding signal (z-score) [10]: 0.291
- glycan array binding signal (z-score) [11]: -0.588
- glycan array binding signal (z-score) [12]: -0.118
- glycan array binding signal (z-score) [13]: 0.836
- glycan array binding signal (z-score) [14]: -0.206
- glycan array binding signal (z-score) [15]: -0.215
- glycan array binding signal (z-score) [16]: 2.18
- glycan array binding signal (z-score) [17]: 1.91
- glycan array binding signal (z-score) [18]: -0.533
- glycan array binding signal (z-score) [19]: 7.74
- glycan array binding signal (z-score) [20]: -0.594
- glycan array binding signal (z-score) [21]: -0.09
- glycan array binding signal (z-score) [22]: 5.84
- glycan array binding signal (z-score) [23]: -0.128
- glycan array binding signal (z-score) [24]: -0.412
- glycan array binding signal (z-score) [25]: -0.473
- glycan array binding signal (z-score) [26]: -0.33
- glycan array binding signal (z-score) [27]: -0.304
- glycan array binding signal (z-score) [28]: -0.596

— the supplement of paper PMC8728848
